Assay outcomes as filed in PubChem.
The list is not random: actives were taken first. Their share in the collection is about 3%.
PAFAH2 FP inh: inhibitors of human PAFAH2; AID 492956; recombinant PAFAH2, FP-rhodamine activity probe, fluorescence polarization; Q99487; 340,000 tested, 0.99% active; inhibition, % at 3.39 µM;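 active = inhibition above the mean over all tested compounds plus 3 SD, cut at about 30% in these data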;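 also: inhibitors block probe labeling of enzyme so polarization drops; 0% = enzyme with DMSO and 100% = wells lacking PAFAH2 protein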
ATG4B inhibitor: inhibitors of human ATG4B cysteine protease; Q9Y4P1; ATG4B cleavage of LC3-PLA2, NBD-HPC fluorescence, 1 h; inhibition, % at 8.33 µM; 340,000 tested, 0.51% active; AID 504462; in the data active = inhibition above about 40%
PAFAH1B2 inh: PAFAH1B2 (human) inhibition | inhibition, % at 3.39 µM | 340,000 tested, 1.2% active | AID 492953 | recombinant PAFAH1B2, FP-rhodamine activity probe, fluorescence polarization;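 active = inhibition above the mean of all tested compounds plus 3 SD, cut at about 24% in these data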;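 also: 0% = enzyme with DMSO and 100% = wells lacking PAFAH1B2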
Target sequence (P68402 whole entry, looked up): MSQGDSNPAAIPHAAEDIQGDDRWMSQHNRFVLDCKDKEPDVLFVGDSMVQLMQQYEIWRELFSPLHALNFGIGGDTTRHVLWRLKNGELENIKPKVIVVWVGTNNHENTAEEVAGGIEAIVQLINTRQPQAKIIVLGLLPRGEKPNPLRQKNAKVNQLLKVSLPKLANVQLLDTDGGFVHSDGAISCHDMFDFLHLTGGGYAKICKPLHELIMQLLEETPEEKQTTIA
pPAFAH FP inh: pPAFAH (human) enzyme inhibition; inhibition, % at 3.39 µM; Q13093; recombinant pPAFAH, FP-rhodamine probe fluorescence polarization; 330,000 tested, 1.5% active;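 active = inhibition above the mean inhibition across the screen plus 3 SD, cut at about 25% in these data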;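 also: inhibitors block binding of the rhodamine activity-based probe so polarization drops; 0% = enzyme with DMSO and 100% = wells lacking pPAFAH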
DAGLB inhibitor: blocks human DAGLB lipase activity; Q8NCG7; HEK293T DAGLB membrane lysate, EnzChek fluorogenic substrate; inhibition, % at 5.17 µM; 340,000 tested, 0.059% active; in the data active = inhibition above about 34%;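 also: 0% = enzyme with vehicle and 100% = wells lacking enzyme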
PAFAH1B3 FP inh: PAFAH1B3 (human) inhibition. recombinant PAFAH1B3, FP-rhodamine probe, fluorescence polarization. inhibition, % at 3.39 µM. 340,000 tested, 0.28% active. AID 492972;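 active = inhibition above the screen-wide average of all tested compounds plus 3 SD, cut at about 25% in these data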;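 also: 0% = enzyme with DMSO only and 100% = wells lacking PAFAH1B3 protein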
Target sequence (Q15102 whole entry, looked up): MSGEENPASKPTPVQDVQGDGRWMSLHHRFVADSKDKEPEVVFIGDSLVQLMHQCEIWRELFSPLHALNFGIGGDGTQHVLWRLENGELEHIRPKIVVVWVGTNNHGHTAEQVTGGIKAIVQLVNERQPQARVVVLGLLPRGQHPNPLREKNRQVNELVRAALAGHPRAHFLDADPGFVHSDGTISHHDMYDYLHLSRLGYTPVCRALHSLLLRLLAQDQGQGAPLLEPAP
ATG4B conf: confirmation of human ATG4B inhibitors | shares compounds with ATG4B inhibitor | ATG4B protease fluorescent substrate cleavage assay | inhibition, % at 8.33 µM | 320 tested, 92% active | AID 504757; in the data active = inhibition above about 39%
PLA2 ctr: counter-screen for ATG4B inhibitors: human phospholipase A2; purified PLA2, NBD-C6-HPC fluorescence, 45 min; inhibition, % at 8.33 µM; AID 588402; shares compounds with ATG4B inhibitor; 1,600 tested, 66% active; in the data active = inhibition above about 50%
Target sequence (P04054 whole entry, looked up): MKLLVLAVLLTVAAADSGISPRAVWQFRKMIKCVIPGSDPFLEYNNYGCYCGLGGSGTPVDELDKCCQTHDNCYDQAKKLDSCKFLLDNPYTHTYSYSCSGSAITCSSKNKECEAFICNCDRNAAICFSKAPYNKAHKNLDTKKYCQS
* marks the source's active call; other numbers are inactive results; x = no result given; ! = a repeat was not active.

SMILES	PAFAH2 FP inh	ATG4B inhibitor	PAFAH1B2 inh	pPAFAH FP inh	DAGLB inhibitor	PAFAH1B3 FP inh	PLA2 ctr	others
CCn1c(SCc2ccccc2Cl)nc2nc3c(cc2c1=O)CCCC3	-9.5	40.5*	-0.5	x	-6.0	0.5	27.3	ATG4B conf=66.1*
Cc1cccc(NC(=O)CCCn2c(=S)[nH]c3ccccc3c2=O)c1	18.1	-6.8	5.1	-6.6	-0.9	7.2	x
Cc1cccc(C)c1NC(=O)CNC(=O)CN1C(=O)NC2(CCc3ccccc32)C1=O (stereo not drawn)	-7.3	-15.6	1.1	-1.9	1.8	3.3	x
CC(C)Cc1ccc(CN2CCCC(NC(=O)c3ccnn3C)C2)cc1 (stereo not drawn)	-0.1	42.3*	2.5	6.9	1.8	2.3	49.2
C/C(=N/NC(=O)c1cc(-c2ccccc2)nc2c(Cl)cccc12)c1cccnc1	-1.6	7.7	-1.3	x	-13.6	8.0	x
O=C(O)c1cc(S(=O)(=O)Nc2ccc3oc(=O)sc3c2)ccc1O	x	-8.0	x	10.1	x	x	x
Cc1cc(C)c2c(C)c(C(=O)Nc3c(C)n(C)n(-c4ccccc4)c3=O)oc2c1	1.4	70.5*	0.6	-5.2	-0.8	5.8	69.1*
CC1CN(C(C)C)C(=S)NC1=O (stereo not drawn)	1.0	-3.3	6.9	x	3.3	5.3	x
Cc1ccc(S(=O)(=O)NCCc2ccc(S(N)(=O)=O)cc2)cc1	5.3	-9.9	11.9	2.0	0.4	5.5	x
Cc1ccc(NC(=S)NC2CCSc3ccccc32)cc1C (stereo not drawn)	5.0	41.0*	1.6	2.5	-4.9	8.3	53.2*
CC(C)C(=O)N[C@@H]1c2ccccc2CC[C@@H]1O	-0.8	3.4	6.1	-0.1	-1.6	-1.0	x
N=C1/C(=C/c2cccs2)C(=O)N=C2SN=C(SCc3ccccc3)N12	-34.5	50.5*	-7.3	11.8	32.7	-1.5	61.7*
O=C(CC1CCCCC1)Nc1ccccc1-c1ccccc1	9.7	39.7	4.1	1.5	-6.3	-1.7	x
CN(C)c1ccnc(Oc2ccc(C(C)(C)C)cc2)c1C#N	-3.0	74.5*	7.2	1.1	-5.5	-4.6	80.2*
CCCCC(=O)Nc1ccc(C(=O)Nc2ccc(S(=O)(=O)Nc3nccc(C)n3)cc2)cc1	-13.3	-10.2	10.5	-3.6	1.1	-4.4	x
CCOc1ccc(NC(=O)COC(=O)C2COc3ccccc3O2)cc1 (stereo not drawn)	x	x	x	x	-2.8	x	x
COc1cccc(CN(C)C(=O)c2ccc(NC(=O)CC3SC(N4CCCC4)=NC3=O)cc2)c1OC (stereo not drawn)	8.1	-3.2	13.1	-2.4	0.1	6.9	x
C[C@H]1CN([C@@H](C)CO)C(=O)c2cc(NC(=O)NC3CCCCC3)ccc2O[C@H]1CN(C)C(=O)Nc1ccc(C(F)(F)F)cc1	-8.2	61.6*	5.4	2.5	5.8	10.3	73.7*
CCOc1cc2c3c(c1)C1(Nc4ccccc4S1)C(=O)N3C(C)(C)CC2C (stereo not drawn)	5.8	43.2*	7.4	7.6	-1.6	5.4	27.8
O=C(Nc1ccccc1)ON=C1c2ccccc2-c2ccccc21	-1.7	-1.9	6.0	-6.6	-3.4	20.6	x
Cc1ccccc1C(=O)Nc1sc(C)c(C)c1C(=O)c1ccccc1	1.3	40.7*	3.9	5.8	-7.9	-4.8	61.3*
CCOc1cc(/C=C2/SC(=O)N(CC(=O)N3CCc4ccccc4C3)C2=O)ccc1OCC(=O)O	-1.9	55.8*	-7.7	-1.5	-3.8	2.0	45.0	ATG4B conf=67.2*
Cc1c(Cl)cccc1NC(=S)NCCc1ccc(C(F)(F)F)cc1	-7.5	88.5*	15.1	5.2	-11.8	1.6	93.9*
CCN(CC)S(=O)(=O)c1ccc(N2CCOCC2)c(NC(=O)COc2ccccc2C)c1	12.4	62.0*	4.1	8.6	-6.6	-1.1	75.9*
CSc1ccccc1NC(=O)CN(C)C(=O)COc1cccc2cccnc12	1.6	-64.4	4.7	4.0	1.1	7.0	x
SMILES	PAFAH2 FP inh	ATG4B inhibitor	PAFAH1B2 inh	pPAFAH FP inh	DAGLB inhibitor	PAFAH1B3 FP inh	PLA2 ctr	others
Cc1ccccc1S(=O)(=O)Nc1nc2ccccc2nc1N1CCc2ccccc2C1	10.9	43.1*	1.4	13.9	5.1	-0.9	28.9	ATG4B conf=62.0*
O=C1COc2ccc(C(=O)COC(=O)c3cc(S(=O)(=O)N4CCOCC4)ccc3F)cc2N1	1.2	-8.1	-2.5	5.8	2.2	2.6	x
Cc1cc(C)c(NC(=O)NC(=O)C(Cl)(Cl)Cl)c(C)c1	-9.6	8.0	3.0	4.3	-1.0	1.8	x
COc1cccc(CN2C(=O)C(C)N(C(=O)c3ccccc3)c3ccccc32)c1 (stereo not drawn)	4.2	0.7	0.8	3.2	2.5	3.8	x
CCc1cc2c(-c3ccccc3)cc(=O)oc2cc1OCC(C)=O	-4.2	0.7	3.2	15.2	-0.2	10.0	x
Cc1ccc(OCC(=O)N/N=C\c2cn(Cc3ccccc3)c3ccccc23)cc1C	1.0	42.7*	4.3	3.8	-2.2	8.3	10.2
COc1ccc(/C=C/C(=O)OCC(=O)c2c[nH]c3ccccc23)cc1	-8.0	7.9	-4.1	-2.8	-2.0	1.9	x
O=S(=O)(Nc1nc2ccccc2nc1N1CCc2ccccc2C1)c1ccc(Cl)cc1	7.5	40.1*	1.6	13.4	3.1	2.7	4.3	ATG4B conf=85.5*
CC1/C(=N/O)CC(c2ccccc2)N(C)C1c1ccccc1 (stereo not drawn)	5.9	56.8*	5.2	0.9	-9.3	4.3	48.2
CCOc1ccccc1C(=O)N/N=C/c1coc2ccc(C)cc2c1=O	20.0	64.9*	3.4	x	9.3	8.5	75.7*
C#CCOCCOCCOCCNc1nc(N2CCN(C(=O)CCCCCCCCCCNC(=O)[C@H](CCCCN)n3cc(CCO)nn3)CC2)nc(N2CCN(C(=O)CCCCCCCCCCNC(=O)[C@H](CCCCN)n3cc(C[C@@H](C)CC)nn3)CC2)n1	x	75.4*	x	-6.2	x	x	46.2	ATG4B conf=23.6
CCOc1ccc(NC(=O)CN(C)C(=O)CC2CC3CCC2C3)cc1OCC (stereo not drawn)	-6.5	0.1	-2.6	0.0	-2.5	0.0	x
